The assay relates to Drosophila S2 cl14 SmoIP sensor cells. Description: normalized SmoIP GFP fluorescence (untreated unstimulated = 0%, untreated Hh-stimulated = 100%); higher = more Smo activation sensor fluorescence. To be noted: compound concentration: 2 uM, 24 h.
The mark [1] stands for this setting: stimulation: Hh conditioned medium (+Hh).
Where [2] appears, read: stimulation: mock conditioned medium (-Hh).

Where a name gives a salt, the structure may show the parent alone.
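Note: flow cytometry read-out as median GFP intensity of gated cells, compounds added 30 min before Hh-conditioned or mock medium, mock-treated cells serving as unstimulated baseline.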

`CN(C[C@@H]1COCCO1)S(=O)(=O)Nc1ccc2ccc3ncc(-c4cnn(C)c4)cc3c(=O)c2c1`: the “normalized SmoIP GFP fluorescence” value under setting [1] was 79.1% and the “normalized SmoIP GFP fluorescence” value under setting [2] turned out to be 16.3%.
`COc1cc(OC)c2c(=O)[nH]c(-c3cc(C)c(OCCO)c(C)c3)nc2c1`: the “normalized SmoIP GFP fluorescence” value under setting [1] came to 112% and the “normalized SmoIP GFP fluorescence” value under setting [2] was -3.16%.
With `COc1cc2c(cc1OC)CN(CCc1ccc(NC(=O)c3cc(OC)c(OC)cc3NC(=O)c3cnc4ccccc4c3)cc1)CC2` [tariquidar], the “normalized SmoIP GFP fluorescence” value by setting is: under setting [1], 120%; under setting [2], 2.77%.
Consider `Cc1cc(Cl)ccc1OCCCC(=O)NO` [Droxinostat], for which the “normalized SmoIP GFP fluorescence” value reads like this: under setting [1], 95.2%; under setting [2], -5.76%.
For `NCCc1c[nH]cn1` [histamine-2hcl], the “normalized SmoIP GFP fluorescence” value by setting is: under setting [1], 104%; under setting [2], 1.21%.
For `CCCCOc1ccc(C(=O)Nc2ccc(F)cc2F)cc1`, the “normalized SmoIP GFP fluorescence” value was 99.9% under setting [1] and -2.08% under setting [2].
With `COc1ccc(C(=O)Nc2sc3c(c2C(N)=O)CCCC3)cc1OC`, the “normalized SmoIP GFP fluorescence” value is 128% under setting [1] and -9.85% under setting [2].
With `CCCCCCCCc1ccc(CCC(N)(CO)CO)cc1`, the “normalized SmoIP GFP fluorescence” value runs as follows: under setting [1], 107%; under setting [2], -0.0369%.
As to `CC(=O)Nc1ccc(NC(=S)NC(=O)c2ccc(C(C)(C)C)cc2)cc1` [tenovin-1], the “normalized SmoIP GFP fluorescence” value by setting is: under setting [1], 97%; under setting [2], -4.47%.
For `O=C(/C=C\n1cnc(-c2cc(C(F)(F)F)cc(C(F)(F)F)c2)n1)NNc1cnccn1`, the “normalized SmoIP GFP fluorescence” value is 109% under setting [1] and 1.33% under setting [2].
Take `Nc1nccc(Oc2ccc(NC(=O)c3c[nH]cc(-c4ccc(F)cc4)c3=O)cc2F)c1Cl`: the “normalized SmoIP GFP fluorescence” value was 88.3% under setting [1] and -6.34% under setting [2].
Consider `O=c1cc(N2CCOCC2)oc2c(-c3ccccc3)cccc12`, for which the “normalized SmoIP GFP fluorescence” value runs as follows: under setting [1], 108%; under setting [2], -5.76%.
With `CC(C)n1nc(-c2cc3cc(O)ccc3[nH]2)c2c(N)ncnc21`, the “normalized SmoIP GFP fluorescence” value under setting [1] turned out to be 117% and the “normalized SmoIP GFP fluorescence” value under setting [2] was -12.7%.
On to `CCC1=C(C)CN(C(=O)NCCc2ccc(S(=O)(=O)NC(=O)N[C@H]3CC[C@H](C)CC3)cc2)C1=O` [Glimepiride], for which the “normalized SmoIP GFP fluorescence” value under setting [1] stood at 94.8% and the “normalized SmoIP GFP fluorescence” value under setting [2] was determined as 3.18%.
On to `O=C(O)C1(Cc2cccc(Nc3nccs3)n2)CCC(Oc2cccc(Cl)c2F)CC1` (centres undefined), for which the “normalized SmoIP GFP fluorescence” value is 179% under setting [1] and 24.4% under setting [2].
In the case of `CC(C)c1nc(CN(C)C(=O)N[C@@H](CCN2CCOCC2)C(=O)N[C@H](CC[C@H](Cc2ccccc2)NC(=O)OCc2cncs2)Cc2ccccc2)cs1` [cobicistat-gs-9350], the “normalized SmoIP GFP fluorescence” value by setting is: under setting [1], 113%; under setting [2], 0.474%.
For `CC(=O)O[C@H]1CC[C@@]2(C)C(=CCC3C2CC[C@]2(C)C(c4cccnc4)=CCC32)C1` (some centres undefined) [Abiraterone-Acetate-CB7630], the “normalized SmoIP GFP fluorescence” value runs as follows: under setting [1], 106%; under setting [2], -12.7%.
Taken in the same sequence, the figures for `CC(=O)O[C@]1(C(C)=O)CC[C@H]2[C@@H]3C[C@H](C)C4=CC(=O)CC[C@]4(C)[C@H]3CC[C@@]21C` [Medroxyprogesterone-acetate] were 116% and -1.83%.
On to `CN(C)C(=O)c1cc2cnc(Nc3ccc(N4CCNCC4)cn3)nc2n1C1CCCC1`, for which the “normalized SmoIP GFP fluorescence” value runs as follows: under setting [1], 98.3%; under setting [2], -0.265%.
Take `O=C1CCC(N2C(=O)c3ccccc3C2=O)C(=O)N1` (centres undefined) [Thalidomide]: the “normalized SmoIP GFP fluorescence” value was found to be 101% under setting [1] and 4.26% under setting [2].
As to `CC(C)(CO)c1cc2cc(NC(=O)C3(c4ccc5c(c4)OC(F)(F)O5)CC3)c(F)cc2n1C[C@@H](O)CO`, the “normalized SmoIP GFP fluorescence” value under setting [1] worked out at 104% and the “normalized SmoIP GFP fluorescence” value under setting [2] was -3.39%.
On the same counts, the results for `Nc1nc(Nc2ccc(S(N)(=O)=O)cc2)nn1C(=O)c1c(F)cccc1F` are 205% and 67.9%.
On the same counts, the results for `O=C(/C=C/c1ccc(O)c(O)c1)c1ccc(O)cc1O` [butein] are 77.1% and 3.58%.
In the case of `O=C(/C=C\n1cnc(-c2cc(C(F)(F)F)cc(C(F)(F)F)c2)n1)N1CC(F)(F)C1`, the “normalized SmoIP GFP fluorescence” value is, setting by setting: under setting [1], 118%; under setting [2], -0.264%.
Consider `c1ccc2c(Oc3nc(Nc4ccc(N5CCOCC5)cc4)c4ncn(C5CCCCC5)c4n3)cccc2c1` [purmorphamine], for which the “normalized SmoIP GFP fluorescence” value under setting [1] was 107% and the “normalized SmoIP GFP fluorescence” value under setting [2] is -1.23%.
On to `CC(C)C[C@H](NC(=O)[C@H](Cc1ccccc1)NC(=O)c1cnccn1)B(O)O` [Bortezomib], for which the “normalized SmoIP GFP fluorescence” value worked out at 70.3% under setting [1] and 52.4% under setting [2].
Consider `COC(=O)C1=C(C)NC(C)=C(C(=O)OC2CCCN(Cc3ccccc3)C2)C1c1cccc([N+](=O)[O-])c1` (centres undefined) [benidipine-hydrochloride], for which the “normalized SmoIP GFP fluorescence” value was 89.9% under setting [1] and -3.9% under setting [2].

These data come from the supplement of paper PMC5662767.
